Shown are actives, neighbours in structure and some others; about 2.4% of the full set was active somewhere.
POLB inh = qHTS Assay for Inhibitors of DNA Polymerase Beta; 1.3% of 340,000 active; AID 485314, 2010; Potency, µM (titrated, usually from 114 µM), for inactives: at the highest dose activity change, negative = inhibition, actives largely listed as inhibitors; Pol beta primer extension/strand displacement, fluorescence kinetic; P06746; note: % is set by controls: 0 for no effect and ±100 for the full control effect
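Curves were derived by four-parameter Hill fits of normalized qHTS data. The kinetic fluorescent primer-extension read was taken at 0 and 10 min after 50 nM substrate, following a 15 min room-temperature preincubation of 10 nM enzyme with compounds.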
Pol kappa inh = qHTS for Inhibitors of Polymerase Kappa | purified Pol kappa, fluorescent DNA synthesis assay, 10 min | Potency, µM (doses to about 107 µM), without a hit: top-dose activity, negative = inhibition, usual class: inhibitors | 0.53% of 400,000 active | AID 588579, 2011; note: % is set by controls: 0 for no effect and ±100 for the full control effect
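50 nM final substrate added after 15 min RT preincubation of 10 nM Pol kappa with compound; fluorescence read at 0 and 10 min.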
TDP1 block = qHTS Assay for Inhibitors of Tyrosyl-DNA Phosphodiesterase (TDP1); Tyrosyl-DNA phosphodiesterase 1 (Homo sapiens), Q9NUW8; recombinant TDP1, AlphaScreen DNA substrate cleavage; Potency, µM (highest dose often 130 µM), for inactives: at the top dose activity change, negative = inhibition, most hits filed as inhibitors; 0.28% of 350,000 active; AID 485290, 2010; note: % is set by controls: 0 for no effect and ±100 for the full control effect; nearly all actives have a fitted effect of over 40% in size
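AlphaScreen read-out: signal falls as enzyme removes the 3' tyrosine-FITC from a 5'-biotinylated DNA oligo (15 nM, 5 min, RT). Enzyme was E. coli-made recombinant Tdp1 at 1 nM, exposed to compound for 15 min beforehand; beads 10 ug/ml, 10 min.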
POLI inh = qHTS for Inhibitors of Polymerase Iota; DNA polymerase iota (Homo sapiens), Q9UNA4; Pol iota fluorescent replication assay, 10 min; Potency, µM (top dose mostly 115 µM), without a hit: top-dose activity, negative = inhibition, hits mostly inhibitors; 1% of 390,000 active
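Pol iota at 10 nM preincubated 15 min with compounds at room temperature; reaction started with fluorescent substrate, 50 nM final. Fluorescence read kinetically at 0 and 10 min; buffer-only wells as negative control.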
POLH inh = qHTS for Inhibitors of Polymerase Eta. DNA polymerase eta (Homo sapiens), Q9Y253. recombinant Pol eta, fluorescent DNA replication assay. Potency, µM (series often up to 114 µM), for the others: at the highest dose activity change, negative = inhibition, most hits filed as inhibitors. 1.2% of 390,000 active; note: % is set by controls: 0 for no effect and ±100 for the full control effect
Target sequence (Q9Y253 whole entry, looked up): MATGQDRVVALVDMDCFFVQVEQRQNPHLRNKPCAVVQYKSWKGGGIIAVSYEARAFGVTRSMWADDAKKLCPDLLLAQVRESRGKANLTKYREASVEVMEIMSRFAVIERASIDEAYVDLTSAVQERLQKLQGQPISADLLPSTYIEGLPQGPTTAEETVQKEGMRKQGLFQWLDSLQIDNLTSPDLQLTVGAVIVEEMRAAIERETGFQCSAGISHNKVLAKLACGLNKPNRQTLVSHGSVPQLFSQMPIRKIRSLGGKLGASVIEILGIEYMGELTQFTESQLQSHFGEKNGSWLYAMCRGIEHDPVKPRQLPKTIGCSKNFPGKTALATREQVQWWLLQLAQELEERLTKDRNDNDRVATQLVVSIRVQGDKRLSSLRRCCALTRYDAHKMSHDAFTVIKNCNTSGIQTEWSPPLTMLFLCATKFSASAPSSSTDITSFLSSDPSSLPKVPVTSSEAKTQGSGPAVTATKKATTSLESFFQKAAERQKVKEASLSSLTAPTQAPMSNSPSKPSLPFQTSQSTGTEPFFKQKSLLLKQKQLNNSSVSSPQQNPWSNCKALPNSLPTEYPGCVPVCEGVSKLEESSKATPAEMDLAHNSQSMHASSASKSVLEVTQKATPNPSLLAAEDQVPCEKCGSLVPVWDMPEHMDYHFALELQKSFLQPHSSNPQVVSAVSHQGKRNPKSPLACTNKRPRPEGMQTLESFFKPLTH
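Pol eta (10 nM) was preincubated with compounds for 15 min at room temperature, after which fluorescent replication substrate (50 nM final) was added to start the reaction. Fluorescence was read kinetically at 0 and 10 min.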
* = called active by the depositor; u = inconclusive; x = not tested or not shown; [ ] = another dose, or the depositor's remark. Calls come from the whole dose curve; as a rule, active = well fitted curve in the direction sought with a large enough effect; inconclusive = small, poorly fitted or top-dose-only effect, or another doubt; inactive = no such curve, though single readings can be large; an effect the other way counts as inactive or inconclusive. Potency is the fitted concentration of half-maximal effect.

SMILES	POLB inh	Pol kappa inh	TDP1 block	POLI inh	POLH inh
COc1ccc(N2CCN(c3oc(/C=C/c4ccccc4OC)nc3C#N)CC2)cc1	25.7%	-12.1%	4.7%	9.8%	x
CCO/C=C1\SC(=S)N(c2ccc(Cl)cc2)C1=O	u	-15.1%	4.1%	25.1µM*	-9.2%
CC1=NN(c2ccccc2)C(=O)/C1=C\c1ccc(Oc2ccc([N+](=O)[O-])cc2[N+](=O)[O-])cc1	-2.8%	-13.0%	8.0%	1.78µM*	50.1µM*
CN(C)c1ccc(/C=C/c2ccnc3ccc(F)cc23)cc1	x	0.4%	x	-3.2%	x
CCn1cc2nc(SCC(=O)Nc3ccc(OC)cc3OC)n(Cc3ccc(Cl)cc3)c(=O)c2n1	u	-7.8%	7.3%	1.3%	-11.3%
Cc1ccc(NC(=O)Cc2ccc(Cl)cc2)cc1S(=O)(=O)N1CCCCCC1	x	-4.2%	-3.1%	14.2%	u
Nc1nc(NCC2CCCO2)nc(NCC2CCCO2)c1[N+](=O)[O-] (stereo not drawn)	39.2%	0.5%	3.0%	5.2%	-25.0%
O=C(COC(=O)c1ccc(Cl)c(S(=O)(=O)N2CCCC2)c1)NCc1ccccc1	x	-25.3%	35.5µM*	u	u
CC1C(=O)N2CCCc3cc(S(=O)(=O)Nc4ccc(Br)cc4F)cc1c32 (stereo not drawn)	17.7%	-4.4%[60.1 µM]	5.4%	-2.8%	-5.6%
CCOC(=O)C1CCCN(C(=O)c2ccc(CS(=O)(=O)c3ccc(C)cc3)o2)C1 (stereo not drawn)	u	-41.1%	-14.4%	31.6µM*	17.8µM*
OC[C@H]1OC(O)(CN2CCOCC2)[C@H](O)[C@@H]1O (stereo partly drawn)	x	1.1%[60.1 µM]	5.6%	x	x
COC(=O)C1=C(C)NC(C)=C(C(=O)OCCN2CCN(C(c3ccccc3)c3ccccc3)CC2)C1c1cccc([N+](=O)[O-])c1 (stereo not drawn)	x	-8.5%[19.4 µM]	x	x	x
Cc1cc2c(n1-c1ccc(C(=O)NCc3cccc(Br)c3)cc1)CCC(C)C2 (stereo not drawn)	10.6%	-8.4%	5.0%	2.3%	-16.0%
Cc1ccc(NS(=O)(=O)c2cc3c(cc2N(C)C)CCC(=O)N3)cc1C	x	x	-0.2%	x	x
CCOC(=O)c1sc(NC(=O)COC(=O)c2ccco2)nc1C	10.2%	5.1%	0.0%	-4.1%	-11.9%
CCCCCCc1c(C)c2ccc(OCC(=O)N3CCC[C@H]3C(=O)O)c(C)c2oc1=O	2.0%	-29.7%	x	89.1µM*	79.4µM*
COC(=O)c1cc(C(=O)c2cc(F)ccc2O)cn2c(=O)c3c(C)c(C)sc3nc12	31.6µM*	-21.5%	x	u	-14.7%
Cc1ccc(Cn2ncc3c4sc(C)cc4n(C)c3c2=O)cc1	x	x	-6.7%	x	x
COc1ccc2c(CC(=O)N3CCN(S(=O)(=O)c4ccc(F)cc4)CC3)coc2c1	x	u	-6.9%	u	31.6µM*
COc1ccc(C2Nc3ccccc3C(=O)N2Cc2ccccc2OC)cc1COc1ccc(NC(C)=O)cc1 (stereo not drawn)	x	x	-4.7%	x	x
Cc1nnc(N2CCN(c3cccc(Cl)c3)CC2)c2c1nnn2Cc1ccc(F)cc1	-1.5%	-12.7%	7.0%	34.0%	-10.3%
Cc1ccc(NC(=O)CN(C)C(=O)Cn2ncc(Cl)c(Cl)c2=O)cc1	u	-16.1%	3.4%	44.7µM*	u
Cc1ccccc1-c1nnc(SCc2ccc(F)cc2)o1	-28.4%	-8.0%	x	89.1µM*	6.9%
Cc1ccc(NC(=O)COc2ccc(/C=N/NC(=O)CSCc3ccccc3)cc2)cc1	u	-8.9%	56.2µM*	u	-4.8%
CCCCn1c(N)c(N(CC(C)C)C(=O)c2oc3ccc(Br)cc3c2C)c(=O)[nH]c1=O	x	-9.5%	x	u	79.4µM*
SMILES	POLB inh	Pol kappa inh	TDP1 block	POLI inh	POLH inh
N=c1c(C(=O)NCc2ccccc2)cc2c(=O)n3ccccc3nc2n1Cc1ccco1	u	-2.3%	-2.3%	4.1%	u
Cc1cccc(NC(=O)c2cc(-c3ccco3)nc3ccccc23)n1	19.8%	-3.7%	-3.8%	-6.2%	-17.2%
O=C(CCCN1C(=O)/C(=C/c2ccccc2)SC1=S)Nc1ccc(C(=O)O)c(O)c1	-18.4%	-1.3%	8.2%	3.9%	-5.1%
Cc1c(C(=O)NNC(=O)c2csc(N3CCOCC3)n2)oc2ccccc12	x	1.5%	-4.1%	u	u
COc1cccc(NS(=O)(=O)c2ccc3[nH]cc(C(=O)NCCc4ccccc4)c(=O)c3c2)c1	u	-9.7%	-11.6%	79.4µM*	6.8%
CS(=O)(=O)N1CCC(C(=O)Nc2cc(C(F)(F)F)ccc2Cl)CC1	40.7%	3.0%	4.4%	28.1%	-3.4%
COC(=O)/C=C/c1cc(O)ccc1O	x	-3.1%[19.4 µM]	6.1%	x	x
O=C(Nc1ccc2c(c1)OCO2)C1Cc2ccccc2CN1S(=O)(=O)c1cccs1 (stereo not drawn)	15.8µM*	u	-2.8%	20µM*	u
O=C(NC1CCSC1=O)c1cccc(C(=O)NC2CCSC2=O)c1 (stereo not drawn)	50.1µM*	-7.3%	-8.2%	u	u
COc1nc(N)nc(NC(=O)c2cccs2)c1N=O	x	2.0%	x	28.2µM*	-17.2%
CCCC[C@H]1CCCO[C@@](C(=O)NCCN2CCOCC2)(C(F)(F)F)C1	x	13.3%	1.5%	8.0%	x
O=C(O)c1cccc(N/N=C/c2ccc(OC(F)(F)F)cc2)c1	-16.5%	-1.4%	x	u	-7.4%
Cc1nn(-c2ccccc2)c2nc(N)c(C#N)c(-c3ccc(O)c(O)c3)c12	u	-3.4%	x	u	50.1µM*
COC1=C/C(=C/c2c(N)n3nc(-c4ccc(C)cc4)sc3nc2=O)C=CC1=O	56.2µM*	-9.5%	0.0%	14.1µM*	22.4µM*
Cn1ncc(N=Cc2c(O)ccc3ccccc23)c1C(=O)Nc1cccc(Cl)c1	1.2%	-10.4%	7.5%	u	50.1µM*
O=C(CCc1ccccc1)NNC(=O)c1ccc(NC(=O)c2ccccc2)cc1	22.4µM*	-19.1%	x	u	u
O=C(NCCCN1CCN(c2ccccc2F)CC1)c1sc2ncccc2c1-n1cccc1	-0.8%	-6.9%[60.1 µM]	4.1%	20.5%	-11.8%
COc1cc(/C=C/C(=O)c2ccc([N+](=O)[O-])o2)ccc1O	x	5.9%	u	u	u
CC1(C)CC(=O)C2=C(C1)Nc1ccccc1NC2c1cccc(F)c1 (stereo not drawn)	11.9%	4.2%	4.6%	1.4%	-12.3%
Cc1ccc(N(CC(=O)N2CC(=O)Nc3ccccc32)S(=O)(=O)c2ccc3c(c2)OCCO3)cc1	-1.1%	-10.9%	2.4%	79.4µM*	-9.1%
COc1ccc2[nH]c(=O)c(CN(Cc3nnnn3Cc3ccco3)C3CCCCC3)cc2c1	28.2µM*	35.5µM*	x	20µM*	-8.3%
N#CC1=C(S)N(c2ccccc2)C(c2ccc(-c3ccccc3Cl)o2)NC1=O (stereo not drawn)	-13.0%	-6.8%	2.7%	0.9%	44.7µM*
O=C(CCS(=O)(=O)c1ccccc1)N(CCCN1CCOCC1)c1nc2c(F)cccc2s1	x	-18.9%	0.0%	4.6%	-5.3%

From PubChem BioAssay
